Drawing on PubChem BioAssay AID448 (National Center for Advancing Translational Sciences (NCATS), 2006), this text covers Potency for 82 compounds.

Screen size: about 65,000 compounds; about 45 (0.07%) were called active. A selection follows. A number with no mark means an inactive call. The call rests on the fitted dose curve.
Potency means the concentration at half of the fitted maximal effect.

The subject of the experiment is Schistosoma mansoni peroxiredoxin 2 (Prx2). The experiment can be described thus: Schistosoma Mansoni Peroxiredoxins (Prx2). The note with it: S. mansoni Prx2 activity coupled to TGR/GSH (TGR is thioredoxin glutathione reductase), NADPH fluorescence loss, qHTS. The source says:
NIH Molecular Libraries Screening Centers Network [MLSCN]
NIH Chemical Genomics Center [NCGC]
David Williams [Illinois State University]
Schistosoma mansoni, a causative agent of schistosomiasis, resides in the bloodstream of their host up to 30 years without being eliminated by the host immune attack. One proposed survival mechanism is the production of an antioxidant "firewall" that neutralizes the oxidative assault of the host's immune attack. Schistosoma mansoni peroxiredoxins (Prx) are important parasite antioxidant proteins that play a crucial role in redox balance mechanisms. […] First, the proteins are essential for the parasite survival. […] Third, the protein(s) is amenable for study at the molecular level and can be produced in bacteria in large quantities, in soluble and active form. Inhibition of Prx activity was screened in a coupled-enzyme format with reducing equivalents being transferred from NADPH to […] intermediate via thioredoxin/glutathione reductase (TGR)-catalyzed reaction, then from thioredoxin to hydrogen peroxide via Prx-catalyzed electron transfer. A decrease in the fluorescence intensity of NADPH was used to measure the enzyme activity. Purified S. mansoni TGR and Prx were provided by Professor David L. Williams, Illinois State University.
NCGC Assay Protocol Summary:
100 mM phosphate buffer, pH 7.4, 10 mM EDTA, 0.01% Tween-20.
100 uM NADPH/25 nM TGR/700 uM GSH/50 nM Prx2 mixture in columns 1, 2, 5-48. Titration of control potassium antimonyl tartrate (PAT, from 1 mM, then 1:5) pin-transferred to lower half of column 2. Column 1 and upper half of column 2 are neutral (100% activity).
Three uL of reagents were dispensed to 1536-well Greiner black plates. Compounds and controls (20 nL) were transferred via Kalypsys PinTool. The plates were incubated for 15 min at room temperature, and then a 1 uL aliquot of 400 uM NADPH/700 uM GSH was added, immediately followed by a 1uL aliquot of 2.5 mM H2O2 (to start the reaction). The plate was transferred to ViewLux (Perkin-Elmer) High-throughput CCD imager where kinetic measurements (every 30 sec, for a total of 8 min) of NADPH fluorescence were taken using 365 nm excitation/450 nm emission filter set. During dispense, enzyme-containing reagent bottles were kept submerged into 4 deg C water bath to minimize degradation.
Keywords: NIH Roadmap, MLSCN, MLI, MLSMR, David Williams, Peroxyredoxin, Schistosoma mansoni, prx2, prx, , qHTS, NCGC
(In general: Quantitative high-throughput screening tests each substance at several concentrations.)
Take `CS(=O)(=O)N1CCC[C@@]2(CCN(c3ccncc3)C2)C1`: the Potency is greater than 57 µM.
Take `CCS(=O)(=O)N(C)[C@@H]1c2cc(C#N)ccc2OC(C)(C)[C@H]1O`: the Potency is greater than 57 µM.
For the compound `O=C(c1ccco1)N1CCC[C@@]2(CCN(Cc3nccs3)C2)C1`, the Potency was greater than 57 µM.
Turning to `COC(=O)[C@@]1(Cc2ccc(F)cc2)[C@H]2c3cc(C(=O)N4CCCC4)n(C[C@H](O)CO)c3C[C@H]2CN1C(=O)c1ccccc1`, the Potency was greater than 57 µM.
For `Cc1nc2cnc(Nc3ccccc3)nc2n(Cc2ccc(F)cc2)c1=O`, the Potency was greater than 57 µM.
In the case of `O=C(c1cccc(F)c1)N1CCC2(CC1)CCN(c1ccccc1)CC2`, the Potency is greater than 57 µM.
The same measure for `Cc1nc2cnc(Oc3cccc(Cl)c3)nc2n(C2CC2)c1=O`: greater than 57 µM; for `NC[C@@H]1O[C@H](O[C@@H]2[C@H](O[C@@H]3O[C@H](CO)[C@@H](COC[C@H]4O[C@@H](CN)[C@@H](O)[C@@H](O)[C@@H]4N)[C@@H]3O)[C@@H](O)[C@@H](N)C[C@H]2N)[C@@H](N)[C@H](O)[C@@H]1O`: greater than 57 µM; for `CC(C)(C)NCC[C@@H](O)c1cc(C(F)(F)F)nc2c(C(F)(F)F)cccc12`: greater than 57 µM.
In the case of `CCNCCCNCCCNCCCNCC`, the Potency was greater than 57 µM.
Take `COCC(=O)N1CCC2(CCCN(c3ccccc3)C2)CC1`: the Potency is greater than 57 µM.
On to `c1cncc(-c2nc(N3CCNCC3)c3ccccc3n2)c1`, for which the Potency is greater than 57 µM.
For `c1ccc(CCN2CCN=C2Cc2ccccc2)cc1`, the Potency was greater than 57 µM.
The result for `COC(=O)[C@@]1(Cc2ccccc2)[C@H]2c3cc(C(=O)N4CCCC4)n(Cc4ccc(C)o4)c3C[C@H]2CN1C(=O)c1ccccc1` reads greater than 57 µM.
Regarding `Cc1nc2cnc(N3CCNCC3)nc2n(Cc2ccc(F)cc2)c1=O`, the Potency was greater than 57 µM.
As to `COC(=O)[C@H](C)[C@H]1C[C@]1(C)[C@H](NC(=O)OCc1ccccc1)c1ccccc1`, the Potency was greater than 57 µM.
On to `O=c1c(-c2ccc(F)cc2)nc2cnc(N3CCNCC3)nc2n1Cc1cccs1`, for which the Potency is greater than 11.4 µM.
Take `CCC[C@@H]1C[C@@]1(CCC)C(NS(=O)(=O)c1cccc2cccnc12)c1ccc(Cl)cc1` (some centres not stated): the Potency is greater than 57 µM.
As to `NS(=O)(=O)c1cc(C(=O)O)c(Cl)c([N+](=O)[O-])c1Cl`, the Potency is greater than 57 µM.
With `O=c1[nH]c(=O)c2nc3ccccc3nc2[nH]1`, the Potency is greater than 57 µM.
For the compound `N#Cc1ccc(CN2CCCC3(CCN(C(=O)c4ccco4)CC3)C2)cc1`, the Potency is greater than 57 µM.
On to `CC(=O)N1CCC2(CCCN(Cc3ccccc3)C2)CC1`, for which the Potency was greater than 57 µM.
In the case of `CN1[C@H]2CC(OC(=O)[C@@H](CO)c3ccccc3)C[C@H]1[C@H]1O[C@H]12` (some centres not stated), the Potency was greater than 57 µM.
Turning to `COc1ccc2nccc(C(=O)O)c2c1`, the Potency was greater than 25.6 µM.
For `CN(Cc1ccco1)c1cc(-c2ccccc2C(F)(F)F)ncn1`, the Potency is greater than 57 µM.
Take `COc1ccc(-c2nc3cnc(N(C)C)nc3n(Cc3cccs3)c2=O)cc1`: the Potency is greater than 57 µM.
Regarding `Cn1cccc1C(=O)N1CCC2(CC1)CN(c1cccc(-c3ccccc3)c1)C2`, the Potency was greater than 57 µM.
With `O=C(c1ccc([N+](=O)[O-])cc1)[C@@H](Br)[C@@H](Br)c1ccnc2ccccc12`, the Potency was greater than 57 µM.
The result for `CCCN(C/C=C\I)[C@@H]1CCc2cccc(O)c2C1` reads greater than 57 µM.
Consider `O=C(c1ccncc1)N1CCC2(CCCN(C(c3ccccc3)c3ccccc3)C2)CC1`, for which the Potency is greater than 57 µM.
Turning to `Nc1nc(N)c2[nH]c(CNc3ccc(C(=O)O)cc3)nc2n1`, the Potency was greater than 57 µM.
On to `COc1ccccc1CCn1c(=O)c(-c2cn(C)c3ccccc23)nc2cncnc21`, for which the Potency was greater than 57 µM.
Regarding `Cc1cc(N2CCCCC2)nc2ccc(Cc3ccc4nc(N5CCCCC5)cc(C)c4c3)cc12`, the Potency is greater than 11.4 µM.
The same measure for `CC(C)C[C@@H](CC(=O)N[C@@H](CCC(=O)O)CC(=O)O)NC(=O)[C@@H]1CCCC[C@H]1NC(=O)C[C@@H](NC(=O)C[C@H](CO)NC(=O)[C@@H]1CCCC[C@H]1N)C(C)C`: greater than 25.6 µM.
On to `O=c1c(CCc2ccccc2)nc2cnc(N3CCNCC3)nc2n1Cc1cccs1`, for which the Potency is greater than 57 µM.
The same measure for `CS(=O)(=O)N1CCC2(CCN(c3ccncc3)CC2)CC1`: greater than 57 µM.
As for `N[C@H](C(=O)O)c1ccc(C(=O)O)c(O)c1`, the Potency was greater than 57 µM.
Take `Cc1cc(OCC(=O)O)c(Cl)cc1Cl`: the Potency is greater than 57 µM.
Turning to `CC(C)NC(=O)N1CC[C@@]2(CCCN(C(=O)c3cccc(F)c3)C2)C1`, the Potency is greater than 57 µM.
In the case of `Cn1c(=S)c2[nH]c(SCCCc3ccccc3)nc2n(C)c1=O`, the Potency was greater than 57 µM.
In the case of `CN1CCC2(CC1)CCN(S(=O)(=O)c1ccccc1)CC2`, the Potency is greater than 57 µM.
Regarding `Cc1cc2c(cc1C)NC1=C(N2)O[C@H](c2c[nH]c3ccc(COc4ccccc4)cc23)C1=O`, the Potency is greater than 57 µM.
In the case of `O=c1c(-c2cc(F)cc(F)c2)nc2cnc(Oc3ccccc3)nc2n1C[C@H]1CCCO1`, the Potency is greater than 11.4 µM.
The result for `FC(F)(F)c1ccccc1-c1nc(-n2ccnc2)c2ccccc2n1` reads greater than 57 µM; that for `O=C(O)c1ccc(C(=O)O)c2c(C(=O)O)ccc(C(=O)O)c12`, greater than 57 µM; that for `COc1ccccc1CNc1ncnc2ccc(-c3c(C)noc3C)cc12`, greater than 57 µM.
On to `CC(C)c1ccc2c([Si](C)(C)C)c3c(nc2c1)-c1cccc(=O)n1C3`, for which the Potency was greater than 57 µM.
In the case of `COc1ccc2[nH]c3cc4c(=O)c5cc(OC)ccc5[nH]c4cc3c(=O)c2c1`, the Potency was greater than 57 µM.
As for `Cc1cccc(CNc2ccnc(-c3cccnc3)n2)c1`, the Potency was greater than 57 µM.
The result for `C[C@@H](C(=O)Nc1ccc2ccccc2c1)[C@@H]1C[C@@]1(C)[C@@H](NC(=O)c1cccnc1)c1ccccc1` reads greater than 57 µM; that for `CCNc1ncc2ncc(=O)n(Cc3cccc(OC)c3)c2n1`, greater than 57 µM.
For the compound `Cc1c(C)c2c(c(C)c1O)CC[C@@](C)(CN1CCN(c3cc(N4CCCC4)nc(N4CCCC4)n3)CC1)O2`, the Potency is greater than 25.6 µM.
Take `CN(C)C(=O)c1ccc(-c2cncnc2NC2CCNCC2)cc1`: the Potency is greater than 57 µM.
As for `COc1ccc(Br)c2c1C[C@H](C(=O)O)CC2`, the Potency was greater than 57 µM.
On to `COC(=O)[C@@H]1[C@H]2C[C@H]3c4[nH]c5cc(OC)ccc5c4CCN3C[C@@H]2C[C@@H](OC(=O)c2cc(OC)c(OC)c(OC)c2)[C@@H]1OC`, for which the Potency was greater than 57 µM.
The same measure for `O=C(c1ccc(F)cc1)C1CCN(CCCCc2ccccc2)CC1`: greater than 57 µM; for `Cc1ccnc(N)c1`: greater than 25.6 µM.
Turning to `COc1ccccc1CNc1cc(-c2ccccc2CN(C)C)ncn1`, the Potency is greater than 57 µM.
For the compound `O=C(NCc1ccccc1)[C@H]1C[C@@H]1[C@H](NP(=O)(c1ccccc1)c1ccccc1)c1ccccc1`, the Potency is greater than 57 µM.
`COc1ccccc1-c1nc(NCCNC(C)=O)c2ccccc2n1`: the Potency was greater than 57 µM.
`O=C(c1cccc(F)c1)N1CCC2(CCCN(Cc3ccncc3)C2)CC1`: the Potency is greater than 57 µM.
The same measure for `O=c1cc(-c2ccccc2)[nH]c2nc(Cl)ccc12`: greater than 57 µM; for `O=c1cc(-c2ccc(O)c(O)c2)oc2cccc(O)c12`: greater than 57 µM; for `CC(C)C[C@@H](CC(=O)N[C@@H](CCC(=O)O)CC(=O)O)NC(=O)[C@@H]1CCCC[C@H]1NC(=O)C[C@@H](NC(=O)C[C@H](Cc1c[nH]c2ccccc12)NC(=O)[C@@H]1CCCC[C@H]1N)C(C)C`: greater than 57 µM.
Take `C[N+]1(CCN=C=NC2CCCCC2)CCOCC1`: the Potency was greater than 57 µM.
For the compound `O=C(c1cc(C(F)(F)F)cc(C(F)(F)F)c1)N1CCC2(CC1)CN(c1ccncc1)C2`, the Potency is greater than 57 µM.
On to `O=C(c1csnn1)N1CCC[C@@]2(CCN(Cc3nccs3)C2)C1`, for which the Potency is greater than 57 µM.
The result for `COC(=O)[C@@]1(Cc2ccc(F)cc2)[C@H]2c3cc(C(=O)N4CCCC4)n(Cc4ccc(OC(F)(F)F)cc4)c3C[C@H]2CN1C(=O)c1ccccc1` reads greater than 57 µM.
As to `CC[C@]1(C)CC(=O)NC1=O`, the Potency is greater than 57 µM.
Consider `Cn1cc(-c2nc3cnc(N4CCNCC4)nc3n(CCC#N)c2=O)c2ccccc21`, for which the Potency is greater than 57 µM.
As for `O=C(O)c1ccc(C(=O)c2ccccc2C(=O)O)cc1C(=O)O`, the Potency was greater than 57 µM.
On to `O=C1c2ccccc2C(=O)N1CCCSc1ccccc1`, for which the Potency is greater than 57 µM.
The same measure for `O=C(O)COc1c(Cl)cc(Cl)c2cccnc12`: greater than 57 µM.
As to `COc1cccc(Cn2c(=O)c(-c3cc(F)cc(F)c3)nc3cnc(OC)nc32)c1`, the Potency was greater than 57 µM.
Take `CCC[C@@H]1C[C@@]1(CCC)C(NC(=O)c1ccc(-c2ccccc2)cc1)c1cccc(Cl)c1` (some centres not stated): the Potency was greater than 57 µM.
Turning to `COc1cccc(-c2nc(Nc3ccncc3)c3ccccc3n2)c1`, the Potency is greater than 57 µM.
As for `Clc1ccc(C(c2ccc(Cl)cc2)n2cc[n+](C[C@@H](OCc3ccc(Cl)cc3Cl)c3ccc(Cl)cc3Cl)c2)cc1`, the Potency was greater than 57 µM.
For `CC(=O)N1CCC2(CC1)CCN(c1ccncc1)CC2`, the Potency is greater than 57 µM.
`CCOc1ccc(N=NS(=O)(=O)O)cc1`: the Potency is greater than 57 µM.
On to `NCCNCC1CCNCC1`, for which the Potency was greater than 57 µM.
On to `CN(C)c1cc2c(Nc3ccc4c(cnn4Cc4ccccc4)c3)ncnc2cn1`, for which the Potency is greater than 57 µM.
With `C[C@@H]1CC[C@H]2[C@H](C)[C@H]3[C@H](C[C@H]4[C@@H]5CC=C6C[C@@H](O)CC[C@@]6(C)[C@@H]5C[C@@H](O)[C@]34C)N2C1`, the Potency was greater than 57 µM.
